Data from PubChem BioAssay (Tox21).
Unmarked numbers belong to inactive results. Results filed as inconclusive are left out. Entries that show only a call come without a potency. Calls of active or inactive are those of the source. Unless noted, the call rests on the fitted dose curve; in most records, active means well fitted curve in the direction sought with a large enough effect in the repeat runs; inconclusive means weak or mixed curves; inactive means no such curve, though single readings can be large; an effect the other way counts as inactive or inconclusive.

Assays:
[1] = qHTS assay to identify small molecule agonists of the hypoxia (HIF-1) signaling pathway - cell viability counter screen (AID 1224844; calls by dose curve; further: nearly all actives have a fitted effect of over 50% in size)
Method in brief: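 CellTiter-Glo luminescence read-out, 30 min RT, taken in the same wells as the beta-lactamase HRE reporter assay; HRE-bla ME-180 cells, 0.5% dialyzed FBS, 17 hr compound treatment at 37C, 5% CO2.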

[2] = qHTS assay to identify small molecule agonists of H2AX (AID 1224845; active means well fitted activation curve with a large enough effect in the signal ratio in the repeat runs, not every such curve was filed as active; the % refers to the signal ratio; further: potency means the concentration at half of the fitted maximal effect)
Method in brief: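 Wild-type CHO-K1 cells plated overnight, then exposed 3 hr at 37C to compounds at 15 concentrations (0.76% DMSO). Lysed, then HTRF anti-pH2AX(S139)-cryptate/anti-H2AX-d2 detection after 24 hr at room temperature; emissions 665 and 620 nm.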

[3] = qHTS assay to identify small molecule agonists of the hypoxia (HIF-1) signaling pathway (AID 1224846; active means well fitted activation curve with a large enough effect in the signal ratio in the repeat runs, not every such curve was filed as active; the % refers to the signal ratio)
Method in brief: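 Beta-lactamase FRET read-out (CCF4-AM substrate) from ME-180 cells carrying an HRE-driven bla reporter, after 17 hrs compound exposure at 37C/5% CO2. Cells were seeded at 2,000 per well in 0.5% dialyzed FBS medium and preincubated 5 hrs.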

[4] = qHTS assay to identify small molecule agonists of H2AX - cell viability counter screen (AID 1224847; calls by dose curve; further: top concentration of the series differs between compounds; nearly all actives have a fitted effect of over 30% in size)
Method in brief: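 Read-out: CellTiter-Glo luminescence, 30 min RT. Cells: wild-type CHO-K1, 1000/well, 10% FBS, plated overnight at 37C. Treatment: 15 concentrations, 3 hr, 37C, 0.76% DMSO.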

[5] = qHTS RealTime-Glo MT Cell Viability Assay in HepG2 cells - 24 hour (AID 1224867); further: nearly all actives have a fitted effect of over 50% in size
Method in brief: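 HepG2 cells (600/well) were dispensed with RealTime-Glo reagents, incubated 5 h at 37 °C, then treated with compounds in DMSO for up to 40 h. Nonlytic NanoLuc luminescence reflecting viable cells was read at each stated time point.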

[6] = qHTS RealTime-Glo MT Cell Viability Assay in HEK293 cells - 32 hour (AID 1224868); further: nearly all actives have a fitted effect of over 50% in size; further: potency means the concentration at half of the fitted maximal effect
Method in brief: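 HEK293 cells seeded with NanoLuc/prosubstrate reagent, rested 5 h at 37 C, then dosed and kept at 37 C up to 40 h. Nonlytic real-time luminescence from viable cells read at 0, 8, 16, 24, 32 and 40 h.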

[7] = A CellTox Green Cytotoxicity Assay to monitor cytotoxicity in HEK293 cells - 0 hour (AID 1224869); further: nearly all actives have a fitted effect of over 50% in size
Method in brief: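 Read-out: fluorescence of a cell-impermeant cyanine dye staining DNA of dead cells, proportional to cytotoxicity. HEK293, 600 cells/well with reagent, compound (23 nL DMSO) added after 5 h; reads at 0, 8, 16, 24, 32, 40 h.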

[8] = molecular target: Thyrotropin receptor (Homo sapiens) (UniProt P16473); test: qHTS assay to identify small molecule agonists of the thyroid stimulating hormone receptor (TSHR) signaling pathway (AID 1224843; calls by dose curve; further: nearly all actives have a fitted effect of over 45% in size)
Method in brief: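 Compounds are titrated over 15 concentrations, in triplicate, onto TSHR-HEK293 cells seeded at 800/well. Plates sit 30 min at room temperature before cAMP-d2 and anti-cAMP cryptate are added; signal is read after a further hour.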

[9] = qHTS assay to identify small molecule agonists of the estrogen related receptor (ERR) signaling pathway from Tox21 library (AID 1224849; calls by dose curve; further: nearly all actives have a fitted effect of over 15% in size); conditions: ERR reporter cell line, ONE-Glo luciferase, 18 h; at 92.4 µM (top of the series) unless noted
Method in brief: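 Luminescence readout (ONE-Glo, 30 min RT) after 18 h compound exposure at 37 C of NTP-supplied ERR reporter cells; cells were plated 6 h before compound addition by pin tool.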

[10] = qHTS assay to identify small molecule antagonists of the estrogen related receptor (ERR) signaling pathway from Tox21 library (AID 1224848); further: nearly all actives have a fitted effect of over 50% in size
Method in brief: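 First, 2,000 ERR cells per well were plated and held 6 h at 37 C/5% CO2. Next, compounds in DMSO were pinned in and left 18 h at 37 C. Finally, ONE-Glo was added and luminescence read after 30 min at room temperature.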

Sequence of Thyrotropin receptor (Homo sapiens) (P16473 whole entry, looked up): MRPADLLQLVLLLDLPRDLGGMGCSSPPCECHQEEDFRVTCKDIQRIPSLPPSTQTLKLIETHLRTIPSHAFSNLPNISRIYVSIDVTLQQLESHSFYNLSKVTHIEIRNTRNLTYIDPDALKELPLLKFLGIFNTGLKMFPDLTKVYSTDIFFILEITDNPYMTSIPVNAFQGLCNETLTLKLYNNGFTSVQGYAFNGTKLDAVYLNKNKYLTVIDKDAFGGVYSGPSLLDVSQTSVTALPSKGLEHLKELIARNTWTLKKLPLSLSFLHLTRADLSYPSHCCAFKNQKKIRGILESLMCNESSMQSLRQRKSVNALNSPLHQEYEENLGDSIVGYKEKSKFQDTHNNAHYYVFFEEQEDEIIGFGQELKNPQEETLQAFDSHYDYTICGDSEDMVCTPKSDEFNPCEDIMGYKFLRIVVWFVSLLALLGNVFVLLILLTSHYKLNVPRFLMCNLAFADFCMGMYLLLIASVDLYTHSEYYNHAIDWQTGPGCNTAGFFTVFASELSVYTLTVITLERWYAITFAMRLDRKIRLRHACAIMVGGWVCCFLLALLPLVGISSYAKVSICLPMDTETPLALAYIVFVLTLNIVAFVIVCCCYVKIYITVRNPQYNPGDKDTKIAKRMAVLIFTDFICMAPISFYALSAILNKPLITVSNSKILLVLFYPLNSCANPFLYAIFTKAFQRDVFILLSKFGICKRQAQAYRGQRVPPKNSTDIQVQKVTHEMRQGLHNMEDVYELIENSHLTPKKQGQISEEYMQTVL

Compound	Potency [1]	Potency [2]	outcome [3]	Potency [4]	outcome [5]	Potency [6]	Potency [7]	Potency [8]	activity change, positive = activation [9] [%]	Potency [10]
CCOC(C)OCC	inactive	inactive	inactive	inactive	inactive	inactive	inactive	–	–	–
O=C(C1CCCCC1)N1CC(=O)N2CCCc3ccccc3C2C1 (stereo not drawn)	–	inactive	inactive	–	inactive	inactive	inactive	inactive	–	–
O=S(=O)(O)c1cc(Cl)c(Cl)cc1Cl	–	inactive	inactive	–	inactive	inactive	inactive	inactive	–	–
N#Cc1ccc(CC(=O)c2cccc(C(F)(F)F)c2)cc1	inactive	inactive	inactive	inactive	inactive	–	inactive	–	-29.1	–
CC/C=C\CCO	inactive	inactive	inactive	inactive	inactive	inactive	inactive	–	–	inactive
O=C(O)c1cccc(C(=O)O)c1C(=O)O	–	inactive	inactive	inactive	inactive	inactive	inactive	inactive	–	–
CCC(=O)O[C@@H]1C[C@H]2CC[C@]1(C)C2(C)C	inactive	inactive	inactive	inactive	inactive	inactive	inactive	–	0.21	inactive
CCC(=O)O[C@]1(C(=O)COC)[C@@H](C)C[C@H]2[C@@H]3CCC4=CC(=O)C=C[C@]4(C)C3(F)[C@@H](O)C[C@@]21C (stereo partly drawn)	–	inactive	inactive	inactive	inactive	inactive	inactive	inactive	–	inactive
CC(C)CCCCCCCOC(=O)c1ccc(C(=O)OCCCCCCCC(C)C)c(C(=O)OCCCCCCCC(C)C)c1	inactive	–	inactive	–	inactive	inactive	inactive	inactive	–	inactive
C[C@@H](O)[C@H]1C(=O)N2C(C(=O)O)=C(S[C@@H]3CN[C@H](CNS(N)(=O)=O)C3)[C@H](C)[C@H]12	inactive	–	inactive	–	inactive	inactive	inactive	inactive	–	–
CC(C)(Cc1c[nH]c2ccccc12)NCC(O)COc1ccccc1C#N (stereo not drawn)	inactive	inactive	inactive	inactive	inactive	16.9 µM (active)	inactive	–	–	inactive
CCOCCn1c(N2CCCN(C)CC2)nc2ccccc21	inactive	inactive	inactive	inactive	inactive	inactive	inactive	–	–	–
CO[C@@H]1[C@@H](O[C@@H]2O[C@H](C)[C@@H](O[C@H]3C[C@@](C)(O)[C@@H](O)[C@H](C)O3)[C@H](N(C)C)[C@H]2O)[C@@H](CC=O)C[C@@H](C)[C@@H](O[C@@H]2CC[C@H](N(C)C)[C@@H](C)O2)/C=C/C=C/C[C@@H](C)OC(=O)C[C@H]1OC(C)=O	inactive	inactive	inactive	inactive	inactive	inactive	inactive	–	–	–
NCCOCCOCCN	–	inactive	–	inactive	inactive	inactive	inactive	inactive	–	inactive
CC(CN=Cc1ccccc1O)N=Cc1ccccc1O (stereo not drawn)	inactive	inactive	inactive	inactive	inactive	inactive	inactive	–	–	–
Cc1c(-c2cccnc2)c2ccccc2n1CCCCC(=O)O	inactive	inactive	inactive	inactive	inactive	inactive	inactive	–	–	inactive
C=C(C)C(=O)OCCCCCCCCCCOC(=O)C(=C)C	inactive	inactive	inactive	inactive	inactive	inactive	inactive	–	1.48	inactive
[O-][n+]1ccc(Cl)cc1	inactive	inactive	inactive	inactive	inactive	inactive	inactive	–	–	–
COC(=O)Cc1cccc2ccccc12	inactive	inactive	inactive	inactive	inactive	inactive	inactive	–	–	–
COc1ccnc2c1CCCCC2S(=O)c1nc2ccccc2[nH]1 (stereo not drawn)	–	–	inactive	inactive	inactive	7.56 µM (active)	inactive	inactive	–	–
Cc1nc(C)c(C)nc1C	–	inactive	–	–	inactive	inactive	inactive	inactive	-0.837	inactive
O=C(O)c1cc(C(=O)O)c(C(=O)O)cc1C(=O)O	inactive	inactive	inactive	–	inactive	inactive	inactive	–	–	inactive
C=CCCC	–	inactive	inactive	–	inactive	inactive	inactive	–	–	–
C1=COCCC1	inactive	inactive	inactive	inactive	inactive	inactive	inactive	–	–	–
Nc1nc(Cl)nc2c1ncn2[C@H]1C[C@H](O)[C@@H](CO)O1	inactive	14.1 µM (active)	–	–	inactive	inactive	inactive	–	–	–
O=c1c2ccccc2oc2ccccc12	inactive	inactive	–	inactive	inactive	inactive	inactive	–	–	–
O=C(OCCOCCOCCOC(=O)c1ccccc1)c1ccccc1	inactive	inactive	inactive	–	inactive	inactive	inactive	–	–	–
CS(C)=O	inactive	inactive	inactive	–	inactive	–	inactive	–	–	–
C(/C=C/C=C/Nc1ccccc1)=Nc1ccccc1	inactive	inactive	–	inactive	inactive	inactive	inactive	–	–	–
